GDH-TPI counter-1: counter-screen for M. tuberculosis FBA inhibitors: GDH-TPI coupled enzymes | GDH-TPI coupled enzyme counterscreen, NADH absorbance | inhibition, % at 4.8 µM | 1.2% of 360,000 active; in the data active = inhibition above about 30%;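 also: 0% = DMSO wells and 100% = wells lacking the enzyme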
RecA splice inh: blocks M. tuberculosis RecA intein splicing; P9WHJ3; cell-free RecA intein splicing, fluorescence; inhibition, % (concentration not given with the values); 0.75% of 290,000 active; in the data active = inhibition above about 30%;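 also: 0% = vehicle wells and 100% = reference inhibitor control wells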
SARS 3CLpro inh-1: SARS-CoV 3CLpro protease inhibition | inhibition, % at 6 µM | 0.14% of 290,000 active | AID 1706 | recombinant SARS-CoV 3CLpro, quenched FRET peptide cleavage; in the data active = inhibition above about 12%
FBA Mtb inh: inhibits M. tuberculosis FBA enzyme; inhibition, % at 1 µM; P9WQA3; 2.3% of 360,000 active; AID 588726; purified M. tuberculosis FBA, fluorescence read-out;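 also: 0% = vehicle and 100% = reference inhibitor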
Target sequence (P9WQA3 whole entry, looked up): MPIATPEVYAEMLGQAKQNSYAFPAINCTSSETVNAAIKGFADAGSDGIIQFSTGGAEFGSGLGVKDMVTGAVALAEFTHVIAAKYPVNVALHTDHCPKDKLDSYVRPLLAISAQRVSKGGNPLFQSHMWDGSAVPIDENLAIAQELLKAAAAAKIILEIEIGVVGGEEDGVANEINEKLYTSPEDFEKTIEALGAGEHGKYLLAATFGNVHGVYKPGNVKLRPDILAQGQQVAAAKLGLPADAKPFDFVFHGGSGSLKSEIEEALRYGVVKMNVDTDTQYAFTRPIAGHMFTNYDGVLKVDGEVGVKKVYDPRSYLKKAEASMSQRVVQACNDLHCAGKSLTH
DUSP3 inh: inhibitors of human VHR1 phosphatase (DUSP3) | P51452 | recombinant VHR phosphatase, pNPP absorbance | inhibition, % at 13.3 µM | 0.52% of 290,000 active; in the data active = inhibition above about 50%
Target sequence (P51452 whole entry, looked up): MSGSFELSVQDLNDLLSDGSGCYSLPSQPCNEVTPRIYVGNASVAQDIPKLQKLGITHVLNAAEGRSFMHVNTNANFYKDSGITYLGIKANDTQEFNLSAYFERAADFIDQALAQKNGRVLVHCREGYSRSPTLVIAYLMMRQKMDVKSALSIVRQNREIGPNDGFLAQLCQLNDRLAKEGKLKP
CCHF vOTU inh: blocks the CCHF virus ovarian tumor domain protease | inhibition, % at 11.5 µM | AID 651958 | 0.55% of 370,000 active | CCHFV vOTU protease, Pep-AMC fluorescence; in the data active = inhibition above about 30%; also: 0% = vehicle wells with enzyme and 100% = no enzyme wells
SARS 3CLpro inh-2: SARS 3CLpro inhibition, confirmation assay | AID 1879 | QFRET protease activity assay | inhibition, % at 6 µM | shares compounds with SARS 3CLpro inh-1 | 36% of 380 active; in the data active = inhibition above about 13%
GFP chromophore: counter-screen: blocks GFP chromophore formation; EC50, µM; cell-free GFP chromophore formation, fluorescence; 83% of 2,100 active; shares compounds with RecA splice inh; AID 434968; call rule not given here
Mtb FBA inh conf: Mtb FBA inhibition, confirmed. AID 651616. inhibition, % at 1 µM. shares compounds with FBA Mtb inh. purified M. tuberculosis FBA, fluorescence read-out. 78% of 5,600 active;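 also: 0% = vehicle wells and 100% = reference inhibitor wells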
GDH-TPI counter-2: counter-screen for M. tuberculosis FBA inhibitors: GDH-TPI coupled enzyme inhibition; shares compounds with FBA Mtb inh; GDH-TPI coupled enzyme counterscreen, fluorescence; inhibition, % at 1 µM; 81% of 5,600 active; in the data active = inhibition above about 10%
Active calls of the source: *; . = no result given. A selection: hits, their analogues and other compounds. The true share with any hit is near 4.7%. Rule as the data show it, unless noted: active = inhibition above about 27%; inactive = the rest.

SMILES	GDH-TPI counter-1	RecA splice inh	SARS 3CLpro inh-1	FBA Mtb inh	DUSP3 inh	CCHF vOTU inh	SARS 3CLpro inh-2	others
O=C(CCl)N1N=C(c2cccs2)CC1c1ccco1 (stereo unspecified)	18.5	62.6*	38.5*	4.3	3.4	-3.1	83.4*	GFP chromophore=31.1*
O=C(NCc1ccco1)C(c1cccs1)N(Cc1ccccc1)C(=O)Cn1nnc2ccccc21 (stereo unspecified)	4.2	3.8	20.3*	1.9	14.7	11.0	28.7*
O=C(COc1ccc2c3c(c(=O)oc2c1)CCCC3)NCc1cccnc1	0.0	-1.2	0.5	7.3	26.7	-7.2	.
COCCn1c(=NC(=O)CN2C(=O)CCC2=O)sc2cc(S(N)(=O)=O)ccc21	-7.4	-1.6	-1.9	0.0	-2.2	-3.3	.
Cc1nc(N2CCC(C)CC2)c2c(C)c(C(=O)Nc3ccc4c(c3)OCCO4)sc2n1	11.3	2.5	14.2*	-0.5	5.3	-13.8	2.7
CC(=O)n1cc(N(C(=O)CCl)c2ccc([N+](=O)[O-])cc2)c2ccccc21	1.5	90.3*	14.1*	-0.2	-4.3	2.5	36.0*	GFP chromophore=2.28*
Cc1nc(C)n(C(C)CNS(=O)(=O)c2ccc(Cl)cc2)n1 (stereo unspecified)	-0.8	1.0	-6.6	-4.8	35.0	13.0	.
Cc1occc1C(=O)N/N=C/c1ccc(Br)s1	12.6	-0.3	-6.4	-0.9	0.4	14.5	.
COCCNC(=O)C(c1ccc(C)o1)N(C(=O)Cn1nnc2ccccc21)c1ccccc1 (stereo unspecified)	0.7	.	13.8*	0.6	4.3	-9.3	3.6
C[C@@H]1CN([C@@H](C)CO)C(=O)CCCn2cc(nn2)CO[C@H]1CN(C)C(=O)Nc1ccc(F)cc1	.	.	.	.	.	-1.1	.
CCc1nonc1NC(=O)c1oc2ccc(C)cc2c1C	10.3	-1.4	-1.4	2.1	-3.6	6.2	.
O=C(C1CCCN(S(=O)(=O)c2ccccc2[N+](=O)[O-])C1)N1CCN(Cc2ccccc2)CC1 (stereo unspecified)	.	.	.	.	.	-5.6	.
COc1ccc(CCC(=O)NNC(=O)c2ccc(OC)cc2)cc1	8.3	0.8	3.9	-0.5	27.7	2.6	.
CCC(=O)c1ccc(OCc2ccc(C(=O)c3ccccc3)cc2)cc1	-6.3	2.4	-2.1	1.5	16.6	-13.6	.
O=C1C2C3C=CC(C3)C2C(=O)N1/N=C/c1ccc(-c2ccccc2[N+](=O)[O-])o1 (stereo unspecified)	17.2	0.7	12.3*	1.1	4.6	-6.0	-4.7
CC1CCN(CCCNS(=O)(=O)c2cc3c(cc2Br)CCN3C(=O)C2CC2)CC1	.	.	.	.	.	-0.1	.
O=C1N/C(=N/S(=O)(=O)Cc2ccccc2)S/C1=C/c1ccc2c(c1)OCO2	35.4*	2.3	12.6*	2.8	25.5	5.6	2.3
Cc1ccccc1S(=O)(=O)N1C[C@H]2CON(C)[C@H]2C[C@H]1c1cccc(Oc2ccccc2)c1	-14.2	.	.	1.5	.	8.0	.
CCOC(=O)c1c(NC(=O)CCl)sc(CN(C)C)c1-c1ccccc1	3.1	50.0*	31.4*	0.6	26.2	-1.5	58.8*
C=CCNC(=S)Nc1sc2c(c1C(=O)OCC)CCN(C(=O)OCC)C2	16.1	-2.5	-3.4	4.2	7.2	1.2	.
CCc1ccc2c(c1)C(NC(C)=O)C(=O)N2CCN1CCOCC1 (stereo unspecified)	5.5	49.3*	13.9*	14.1	-3.8	17.7	49.9*	GFP chromophore=>38
Cc1cc(Br)c(NC(=O)COn2nnc3ccc(S(C)(=O)=O)cc32)c(Br)c1	4.0	0.7	12.5*	1.4	14.4	-4.6	8.5
CN(/N=C/c1ccc(-c2ccc([N+](=O)[O-])cc2)o1)c1ccccc1	4.1	-0.3	-0.2	0.0	20.4	5.3	.
COc1cccc(C(C(=O)NCC2CCCO2)N(C(=O)Cn2nnc3ccccc32)c2ccc(NC(C)=O)cc2)c1 (stereo unspecified)	8.1	1.1	30.5*	-2.6	27.7	-10.6	33.8*
CCc1cc(C(=O)c2ccc(C)cc2)c(NC(=O)CCl)s1	-1.5	73.6*	19.5*	-2.7	-4.5	10.2	44.2*	GFP chromophore=14.3*
SMILES	GDH-TPI counter-1	RecA splice inh	SARS 3CLpro inh-1	FBA Mtb inh	DUSP3 inh	CCHF vOTU inh	SARS 3CLpro inh-2	others
COc1ccc(CC(NC(C)=O)C(=O)NC2CCN(c3nc(C)cc(C)c3C#N)CC2)cc1 (stereo unspecified)	4.5	-1.6	-1.9	19.2	29.6	-11.3	.
COc1ccccc1OCCNC(=O)c1cc(=O)[nH]c2ccccc12	16.8	1.8	62.1*	3.9	-8.7	-2.6	65.2*
Cc1ccc(C(=O)C2=C(O)C(=O)N(Cc3cccnc3)C2c2ccc(OC(C)C)cc2)o1 (stereo unspecified)	20.6	2.1	12.6*	-0.7	-19.7	12.6	-7.2
O=C(Oc1ccc(Cl)cc1N1C(=O)CCC1=O)c1ccco1	2.7	25.6	15.1*	5.2	-0.6	7.4	18.1*
CN1CCN2c3ccc(N)cc3CC3(C(=O)NC(=O)NC3=O)C2C1 (stereo unspecified)	3.1	55.2*	21.9*	0.7	16.5	1.8	62.9*	GFP chromophore=>38
C=CCN1C(=O)c2ccc(C(=O)N3CCN(S(=O)(=O)c4cccc(Cl)c4)CC3)cc2C1=O	0.3	3.4	0.3	1.7	0.3	-1.2	.
CCc1nc(N2CCN(C(=O)CCl)CC2)c2c3c(sc2n1)CC(C)CC3 (stereo unspecified)	-5.6	87.3*	37.7*	-0.3	-22.9	14.3	63.2*	GFP chromophore=2.58*
Cc1ccc(C(=O)OCC(=O)NCc2ccc(Cl)cc2)s1	1.8	.	.	-1.4	.	1.1	.
O=C(c1ccccc1Oc1ccc([N+](=O)[O-])cc1)N1CCOCC1	23.7	-2.2	-2.4	-0.3	25.7	-6.3	.
O=C(COC(=O)CCc1c[nH]c2ccccc12)NC(c1ccccc1)c1ccccc1	0.8	13.4	13.1*	-0.1	17.7	11.5	0.8
O=C(CN(C(=O)CCC(=O)Nc1nccs1)c1ccccc1F)NCc1ccccc1	1.5	.	-5.0	-1.3	25.5	3.5	.
O=S(=O)(c1ccc2c(c1)CCCN2)N1CCCC1	2.8	.	.	0.7	.	15.5	.
Cc1cccc(CN2CCN(C(=O)CCl)CC2)c1	7.4	33.1*	16.0*	0.4	18.1	-9.1	46.6*
COc1ccccc1-n1c(C)c(C(=O)O)c2cc(OC)c3ccccc3c21	1.4	7.6	13.7*	27.1*	-23.8	-8.6	9.8	Mtb FBA inh conf=87.3*;GDH-TPI counter-2=81.8*

Compound activity deposited in PubChem by several laboratories.
